# Columns and labels:
# Experiment in all cases: DAPPL (digital affinity profiling via proximity ligation, sequencing); 10 mM Tris-HCl pH 7.5, 50 mM NaCl, 1 mM DTT, 4% glycerol, room temperature, 30 min; GST-TFs on glutathione beads, 16-mer random dsDNA library, 0.1% formaldehyde crosslink after washing; high values mean tight binding
# FLI1 = biological target: T1, FLI1 (Homo sapiens, UniProt Q01543 1-452); conditions: protein: recombinant; tags: N-terminal GST; dsDNA, one strand shown
# T1 sequence: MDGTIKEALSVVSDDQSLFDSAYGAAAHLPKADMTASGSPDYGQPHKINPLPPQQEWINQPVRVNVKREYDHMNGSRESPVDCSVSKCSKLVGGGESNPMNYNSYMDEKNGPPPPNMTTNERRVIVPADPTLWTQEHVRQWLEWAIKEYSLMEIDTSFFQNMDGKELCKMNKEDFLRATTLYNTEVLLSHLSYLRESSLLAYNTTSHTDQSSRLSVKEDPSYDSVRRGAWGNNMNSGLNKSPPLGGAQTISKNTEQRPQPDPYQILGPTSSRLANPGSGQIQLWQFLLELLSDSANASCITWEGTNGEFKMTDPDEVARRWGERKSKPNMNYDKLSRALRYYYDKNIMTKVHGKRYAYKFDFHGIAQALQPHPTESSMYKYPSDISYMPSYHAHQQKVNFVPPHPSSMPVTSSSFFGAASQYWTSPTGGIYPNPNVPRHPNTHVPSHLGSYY
# Method in brief: (§1)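 Binding signal is defined as a hexamer's read frequency for one factor over its frequency for the tag-only sample. To obtain reads, GST-fused human transcription factors were expressed in yeast, captured on glutathione beads, barcoded with DNA and pooled with that sample. Pools met 200 nmole of a 16-mer random double-stranded DNA library in Tris/NaCl/DTT/glycerol buffer for 30 min at room temperature before washing, 0.1% formaldehyde crosslinking, proximity ligation (BsaI/T4 ligase, 1 h, 37 °C), PCR and Illumina NextSeq500 sequencing.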
# ELK1 = biological target: T2, ELK1 (Homo sapiens, UniProt P19419 1-428); conditions: protein: recombinant; tags: N-terminal GST; dsDNA, one strand shown
# T2 sequence: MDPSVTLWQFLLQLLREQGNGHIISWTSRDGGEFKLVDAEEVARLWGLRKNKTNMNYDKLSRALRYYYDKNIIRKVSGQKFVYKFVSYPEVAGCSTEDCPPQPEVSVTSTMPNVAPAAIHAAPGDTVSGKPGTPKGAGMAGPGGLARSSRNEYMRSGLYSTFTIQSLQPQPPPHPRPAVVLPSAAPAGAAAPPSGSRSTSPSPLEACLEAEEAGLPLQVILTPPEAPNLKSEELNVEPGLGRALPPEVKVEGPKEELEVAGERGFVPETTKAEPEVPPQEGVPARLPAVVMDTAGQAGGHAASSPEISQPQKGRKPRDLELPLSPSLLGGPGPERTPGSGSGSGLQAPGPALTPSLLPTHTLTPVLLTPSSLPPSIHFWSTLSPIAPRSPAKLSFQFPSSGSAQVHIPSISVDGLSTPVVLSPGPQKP
# Method in brief: as §1
# GABPA = biological target: T3, GABPA (Homo sapiens, UniProt Q06546 1-454); conditions: protein: recombinant; tags: N-terminal GST; dsDNA, one strand shown
# T3 sequence: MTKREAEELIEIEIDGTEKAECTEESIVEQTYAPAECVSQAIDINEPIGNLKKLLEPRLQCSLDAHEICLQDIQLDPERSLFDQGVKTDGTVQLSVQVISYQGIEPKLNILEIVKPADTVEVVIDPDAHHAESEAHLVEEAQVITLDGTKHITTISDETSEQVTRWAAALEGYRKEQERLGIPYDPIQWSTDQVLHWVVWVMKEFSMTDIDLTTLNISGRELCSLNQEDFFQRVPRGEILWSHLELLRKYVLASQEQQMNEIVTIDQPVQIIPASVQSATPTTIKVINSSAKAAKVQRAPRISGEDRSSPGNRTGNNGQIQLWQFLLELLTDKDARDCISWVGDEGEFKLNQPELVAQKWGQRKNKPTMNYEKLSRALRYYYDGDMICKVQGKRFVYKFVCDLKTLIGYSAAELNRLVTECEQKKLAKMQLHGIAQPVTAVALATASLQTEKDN
# Method in brief: as §1
# ERG = biological target: T4, ERG (Homo sapiens, UniProt P11308 1-479); conditions: protein: recombinant; tags: N-terminal GST; dsDNA, one strand shown
# T4 sequence: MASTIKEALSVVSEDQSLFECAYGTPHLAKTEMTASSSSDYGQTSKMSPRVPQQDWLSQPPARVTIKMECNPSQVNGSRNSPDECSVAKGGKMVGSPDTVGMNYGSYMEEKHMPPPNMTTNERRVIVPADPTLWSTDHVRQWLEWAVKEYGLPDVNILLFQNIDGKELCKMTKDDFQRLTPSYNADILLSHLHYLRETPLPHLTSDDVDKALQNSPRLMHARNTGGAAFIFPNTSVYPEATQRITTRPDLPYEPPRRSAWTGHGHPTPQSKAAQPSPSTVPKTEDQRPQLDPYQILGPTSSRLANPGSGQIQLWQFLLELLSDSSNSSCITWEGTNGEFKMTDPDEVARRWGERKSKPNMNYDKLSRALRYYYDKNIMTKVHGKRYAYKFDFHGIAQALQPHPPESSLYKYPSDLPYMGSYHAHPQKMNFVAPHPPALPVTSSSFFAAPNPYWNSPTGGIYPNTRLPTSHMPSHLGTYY
# Method in brief: as §1
# ELF1 = ELF1 (Homo sapiens, UniProt P32519 1-619); conditions: protein: recombinant; tags: N-terminal GST; dsDNA, one strand shown
# Method in brief: as §1
# EHF = biological target: T5, EHF (Homo sapiens, UniProt Q9NZC4 1-300); conditions: protein: recombinant; tags: N-terminal GST; dsDNA, one strand shown
# T5 sequence: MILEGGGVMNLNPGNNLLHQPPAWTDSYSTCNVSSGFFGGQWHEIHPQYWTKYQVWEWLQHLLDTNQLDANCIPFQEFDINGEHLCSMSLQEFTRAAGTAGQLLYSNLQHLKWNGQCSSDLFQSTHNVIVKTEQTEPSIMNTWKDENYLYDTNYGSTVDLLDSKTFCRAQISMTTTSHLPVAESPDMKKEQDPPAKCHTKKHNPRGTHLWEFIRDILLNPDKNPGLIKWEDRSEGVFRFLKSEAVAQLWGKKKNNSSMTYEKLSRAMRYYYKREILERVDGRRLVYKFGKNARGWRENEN
# Method in brief: as §1
# SPI1 = SPI1 (Homo sapiens, UniProt P17947 1-270); conditions: protein: recombinant; tags: N-terminal GST; dsDNA, one strand shown
# Method in brief: as §1
# SPIB = SPIB (Homo sapiens, UniProt Q01892 1-262); conditions: protein: recombinant; tags: N-terminal GST; dsDNA, one strand shown
# Method in brief: as §1
# ELK3 = biological target: T6, ELK3 (Homo sapiens, UniProt P41970 1-407); conditions: protein: recombinant; tags: N-terminal GST; dsDNA, one strand shown
# T6 sequence: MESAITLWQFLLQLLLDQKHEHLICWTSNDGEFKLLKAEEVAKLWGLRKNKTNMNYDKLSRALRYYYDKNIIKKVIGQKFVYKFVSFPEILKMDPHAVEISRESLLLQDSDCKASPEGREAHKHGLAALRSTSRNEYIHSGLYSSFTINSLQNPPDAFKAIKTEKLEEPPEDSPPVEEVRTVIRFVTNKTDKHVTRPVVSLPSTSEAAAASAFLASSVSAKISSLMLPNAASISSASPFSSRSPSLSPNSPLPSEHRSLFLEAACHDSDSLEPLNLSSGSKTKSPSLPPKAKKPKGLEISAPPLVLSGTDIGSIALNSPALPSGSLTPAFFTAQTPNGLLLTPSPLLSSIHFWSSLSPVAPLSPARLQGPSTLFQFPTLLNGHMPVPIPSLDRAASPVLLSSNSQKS
# Method in brief: as §1
# FEV = biological target: T7, FEV (Homo sapiens, UniProt Q99581 1-238); conditions: protein: recombinant; tags: N-terminal GST; dsDNA, one strand shown
# T7 sequence: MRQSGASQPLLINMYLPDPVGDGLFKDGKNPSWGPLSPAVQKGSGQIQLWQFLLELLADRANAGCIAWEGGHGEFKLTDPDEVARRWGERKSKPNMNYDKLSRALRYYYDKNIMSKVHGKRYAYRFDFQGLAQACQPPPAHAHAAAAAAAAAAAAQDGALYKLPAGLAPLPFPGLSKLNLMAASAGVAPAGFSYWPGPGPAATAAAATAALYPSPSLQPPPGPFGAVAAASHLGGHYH
# Method in brief: as §1
# ETV5 = ETV5 (Homo sapiens, UniProt P41161 1-510); conditions: protein: recombinant; tags: N-terminal GST; dsDNA, one strand shown
# Method in brief: as §1
# HSF1 = HSF1 (Homo sapiens, UniProt Q00613 1-529); conditions: protein: recombinant; tags: N-terminal GST; chain copies: 3; dsDNA, one strand shown
# Method in brief: as §1
# SPIC = biological target: T8, SPIC (Homo sapiens, UniProt Q8N5J4 1-248); conditions: protein: recombinant; tags: N-terminal GST; dsDNA, one strand shown
# T8 sequence: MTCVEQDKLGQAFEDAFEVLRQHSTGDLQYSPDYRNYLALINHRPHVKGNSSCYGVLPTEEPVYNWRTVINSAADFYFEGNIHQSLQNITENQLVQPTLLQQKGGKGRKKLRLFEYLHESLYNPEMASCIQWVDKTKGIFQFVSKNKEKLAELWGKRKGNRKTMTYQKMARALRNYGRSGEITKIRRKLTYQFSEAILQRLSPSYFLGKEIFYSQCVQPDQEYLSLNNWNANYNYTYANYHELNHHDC
# Method in brief: as §1
# ELF4 = ELF4 (Homo sapiens, UniProt Q99607 1-663); conditions: protein: recombinant; tags: N-terminal GST; dsDNA, one strand shown
# Method in brief: as §1
# ELK4 = biological target: T9, ELK4 (Homo sapiens, UniProt P28324-2 1-405); conditions: protein: recombinant; tags: N-terminal GST; dsDNA, one strand shown
# T9 sequence: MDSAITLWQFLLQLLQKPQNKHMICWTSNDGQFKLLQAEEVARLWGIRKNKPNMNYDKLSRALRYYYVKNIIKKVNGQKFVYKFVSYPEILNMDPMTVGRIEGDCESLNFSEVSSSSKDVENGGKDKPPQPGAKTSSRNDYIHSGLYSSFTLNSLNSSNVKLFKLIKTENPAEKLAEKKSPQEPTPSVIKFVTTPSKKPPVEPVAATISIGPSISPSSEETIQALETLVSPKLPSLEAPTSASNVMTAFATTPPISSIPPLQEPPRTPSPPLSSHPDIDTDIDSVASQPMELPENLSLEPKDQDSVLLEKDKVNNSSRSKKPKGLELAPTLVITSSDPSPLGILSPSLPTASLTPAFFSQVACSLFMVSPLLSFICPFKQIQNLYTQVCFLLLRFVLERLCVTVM
# Method in brief: as §1
# ETV2 = biological target: T10, ETV2 (Homo sapiens, UniProt O00321 1-342); conditions: protein: recombinant; tags: N-terminal GST; dsDNA, one strand shown
# T10 sequence: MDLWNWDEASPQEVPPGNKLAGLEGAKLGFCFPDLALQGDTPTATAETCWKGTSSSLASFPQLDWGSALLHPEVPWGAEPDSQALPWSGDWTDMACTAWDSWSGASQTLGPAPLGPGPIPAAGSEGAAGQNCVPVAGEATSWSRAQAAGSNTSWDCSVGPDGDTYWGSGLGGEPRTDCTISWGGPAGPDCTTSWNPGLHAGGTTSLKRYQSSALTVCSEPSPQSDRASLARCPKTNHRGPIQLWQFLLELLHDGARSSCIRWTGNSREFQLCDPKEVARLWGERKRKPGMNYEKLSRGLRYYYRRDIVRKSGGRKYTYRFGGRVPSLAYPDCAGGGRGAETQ
# Method in brief: as §1
# ELF3 = biological target: T11, ELF3 (Homo sapiens, UniProt P78545 1-371); conditions: protein: recombinant; tags: N-terminal GST; dsDNA, one strand shown
# T11 sequence: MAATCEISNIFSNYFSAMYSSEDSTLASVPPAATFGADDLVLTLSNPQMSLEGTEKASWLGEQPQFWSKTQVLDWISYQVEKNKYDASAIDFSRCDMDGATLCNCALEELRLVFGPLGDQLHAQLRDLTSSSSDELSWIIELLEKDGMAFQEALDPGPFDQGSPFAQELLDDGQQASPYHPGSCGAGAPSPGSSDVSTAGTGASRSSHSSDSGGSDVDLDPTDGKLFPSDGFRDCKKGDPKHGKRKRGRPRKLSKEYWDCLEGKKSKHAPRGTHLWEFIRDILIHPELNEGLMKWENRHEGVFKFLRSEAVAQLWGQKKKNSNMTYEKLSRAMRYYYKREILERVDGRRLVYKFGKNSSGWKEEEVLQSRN
# Method in brief: as §1
# CRX = CRX (Homo sapiens, UniProt O43186 1-299); conditions: protein: recombinant; tags: N-terminal GST; dsDNA, one strand shown
# Method in brief: as §1
# ETV1 = ETV1 (Homo sapiens, UniProt P50549 1-477); conditions: protein: recombinant; tags: N-terminal GST; dsDNA, one strand shown
# Method in brief: as §1
# ETV5, sequence (P41161 whole entry): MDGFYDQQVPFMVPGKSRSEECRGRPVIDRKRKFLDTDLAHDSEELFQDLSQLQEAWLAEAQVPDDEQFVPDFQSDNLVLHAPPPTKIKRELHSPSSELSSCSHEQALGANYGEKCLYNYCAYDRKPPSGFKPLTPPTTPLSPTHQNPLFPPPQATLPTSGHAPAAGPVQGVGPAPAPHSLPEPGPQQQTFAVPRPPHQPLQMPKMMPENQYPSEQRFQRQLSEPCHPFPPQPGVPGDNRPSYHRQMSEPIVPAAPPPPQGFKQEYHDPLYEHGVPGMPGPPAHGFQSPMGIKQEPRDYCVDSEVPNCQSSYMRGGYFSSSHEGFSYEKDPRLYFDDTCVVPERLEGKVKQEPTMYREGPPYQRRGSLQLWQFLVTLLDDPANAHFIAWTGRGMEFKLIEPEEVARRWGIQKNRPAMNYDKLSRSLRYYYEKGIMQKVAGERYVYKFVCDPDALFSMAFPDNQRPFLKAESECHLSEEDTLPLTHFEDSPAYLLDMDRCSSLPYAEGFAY
# CRX, sequence (O43186 whole entry): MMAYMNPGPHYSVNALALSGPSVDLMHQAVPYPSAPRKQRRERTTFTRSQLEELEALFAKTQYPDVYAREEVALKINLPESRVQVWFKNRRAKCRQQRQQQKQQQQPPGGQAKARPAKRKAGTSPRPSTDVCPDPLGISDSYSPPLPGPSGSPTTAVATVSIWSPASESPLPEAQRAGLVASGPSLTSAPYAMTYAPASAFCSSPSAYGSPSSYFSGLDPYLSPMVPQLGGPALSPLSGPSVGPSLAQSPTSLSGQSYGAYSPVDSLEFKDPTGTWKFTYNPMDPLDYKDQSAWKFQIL
# ELF1, sequence (P32519 whole entry): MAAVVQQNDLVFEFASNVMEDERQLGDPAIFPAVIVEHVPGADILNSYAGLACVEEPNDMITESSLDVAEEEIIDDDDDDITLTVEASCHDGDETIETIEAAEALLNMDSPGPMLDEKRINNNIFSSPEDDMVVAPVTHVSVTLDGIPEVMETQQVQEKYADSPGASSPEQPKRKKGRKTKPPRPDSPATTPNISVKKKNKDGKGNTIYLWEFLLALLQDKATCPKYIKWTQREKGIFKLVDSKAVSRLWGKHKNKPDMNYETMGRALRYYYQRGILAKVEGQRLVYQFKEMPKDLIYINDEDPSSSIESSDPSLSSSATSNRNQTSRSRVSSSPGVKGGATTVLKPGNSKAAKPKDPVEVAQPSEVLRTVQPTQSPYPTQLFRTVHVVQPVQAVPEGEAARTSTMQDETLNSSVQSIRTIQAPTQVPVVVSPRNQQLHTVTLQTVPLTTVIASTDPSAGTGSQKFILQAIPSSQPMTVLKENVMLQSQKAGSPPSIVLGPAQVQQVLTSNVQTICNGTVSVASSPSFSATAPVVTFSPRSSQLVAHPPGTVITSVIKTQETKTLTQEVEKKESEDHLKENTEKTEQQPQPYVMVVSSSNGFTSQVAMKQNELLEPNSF
# ELF4, sequence (Q99607 whole entry): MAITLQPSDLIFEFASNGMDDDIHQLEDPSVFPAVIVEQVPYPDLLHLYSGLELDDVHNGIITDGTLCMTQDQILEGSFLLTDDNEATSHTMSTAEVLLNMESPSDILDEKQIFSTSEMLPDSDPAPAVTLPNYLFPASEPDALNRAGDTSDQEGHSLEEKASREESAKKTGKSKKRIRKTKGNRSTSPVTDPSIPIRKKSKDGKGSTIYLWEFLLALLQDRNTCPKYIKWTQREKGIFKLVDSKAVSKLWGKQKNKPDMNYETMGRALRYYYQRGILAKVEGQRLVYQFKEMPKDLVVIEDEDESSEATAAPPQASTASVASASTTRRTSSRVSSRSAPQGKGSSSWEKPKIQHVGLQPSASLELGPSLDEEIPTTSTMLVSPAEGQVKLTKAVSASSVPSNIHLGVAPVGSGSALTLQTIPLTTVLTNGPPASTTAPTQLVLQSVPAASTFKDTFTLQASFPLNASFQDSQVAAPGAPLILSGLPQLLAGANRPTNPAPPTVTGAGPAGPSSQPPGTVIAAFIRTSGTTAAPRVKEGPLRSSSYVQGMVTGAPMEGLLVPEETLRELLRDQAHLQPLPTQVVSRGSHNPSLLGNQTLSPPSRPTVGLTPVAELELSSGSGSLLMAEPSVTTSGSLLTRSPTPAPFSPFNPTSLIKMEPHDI
# ETV1, sequence (P50549 whole entry): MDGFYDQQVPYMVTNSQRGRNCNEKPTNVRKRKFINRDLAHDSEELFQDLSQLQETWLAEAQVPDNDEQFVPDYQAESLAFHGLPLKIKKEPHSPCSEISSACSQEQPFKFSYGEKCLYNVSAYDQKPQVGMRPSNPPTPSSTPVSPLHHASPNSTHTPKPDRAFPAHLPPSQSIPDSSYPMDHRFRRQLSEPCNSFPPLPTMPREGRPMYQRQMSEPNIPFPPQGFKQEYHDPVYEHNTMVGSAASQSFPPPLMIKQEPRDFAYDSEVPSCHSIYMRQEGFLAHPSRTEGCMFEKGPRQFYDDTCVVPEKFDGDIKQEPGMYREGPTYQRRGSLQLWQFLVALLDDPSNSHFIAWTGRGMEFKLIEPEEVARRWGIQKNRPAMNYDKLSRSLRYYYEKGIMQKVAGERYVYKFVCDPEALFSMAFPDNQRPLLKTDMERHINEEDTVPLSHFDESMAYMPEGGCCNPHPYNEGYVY
# HSF1, sequence (Q00613 whole entry): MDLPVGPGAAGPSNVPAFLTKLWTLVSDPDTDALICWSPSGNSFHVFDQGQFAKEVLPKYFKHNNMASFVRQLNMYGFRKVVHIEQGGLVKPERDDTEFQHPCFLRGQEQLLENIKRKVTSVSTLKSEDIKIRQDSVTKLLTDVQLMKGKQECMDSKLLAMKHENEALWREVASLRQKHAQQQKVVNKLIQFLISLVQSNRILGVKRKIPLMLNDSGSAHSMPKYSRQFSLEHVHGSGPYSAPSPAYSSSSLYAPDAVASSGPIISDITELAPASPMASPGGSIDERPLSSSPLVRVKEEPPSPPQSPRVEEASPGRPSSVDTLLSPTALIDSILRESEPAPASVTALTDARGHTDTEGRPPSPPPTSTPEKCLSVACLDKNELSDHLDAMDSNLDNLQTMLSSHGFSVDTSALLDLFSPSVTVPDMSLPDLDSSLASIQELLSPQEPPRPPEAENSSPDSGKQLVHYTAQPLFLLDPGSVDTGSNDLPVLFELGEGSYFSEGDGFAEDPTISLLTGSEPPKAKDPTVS
# SPIB, sequence (Q01892 whole entry): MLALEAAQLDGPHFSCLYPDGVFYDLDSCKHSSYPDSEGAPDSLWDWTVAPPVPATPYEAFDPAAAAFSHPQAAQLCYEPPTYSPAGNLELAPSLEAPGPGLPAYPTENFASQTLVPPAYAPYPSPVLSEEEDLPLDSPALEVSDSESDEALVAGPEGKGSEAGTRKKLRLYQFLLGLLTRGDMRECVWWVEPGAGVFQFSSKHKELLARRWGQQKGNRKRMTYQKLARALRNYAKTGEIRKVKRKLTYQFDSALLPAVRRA
sequence,measurement,setting,value
TATTGG,binding signal,FLI1,"1.12 fold enrichment (6-mer frequency, TF over GST control)"
same,binding signal,ELK1,"1.14 fold enrichment (6-mer frequency, TF over GST control)"
same,binding signal,GABPA,"1.22 fold enrichment (6-mer frequency, TF over GST control)"
same,binding signal,ERG,"1.15 fold enrichment (6-mer frequency, TF over GST control)"
same,binding signal,ELF1,"1.22 fold enrichment (6-mer frequency, TF over GST control)"
same,binding signal,EHF,"1.26 fold enrichment (6-mer frequency, TF over GST control)"
same,binding signal,SPI1,"1.06 fold enrichment (6-mer frequency, TF over GST control)"
same,binding signal,SPIB,"1.24 fold enrichment (6-mer frequency, TF over GST control)"
same,binding signal,ELK3,"1.07 fold enrichment (6-mer frequency, TF over GST control)"
same,binding signal,FEV,"1.14 fold enrichment (6-mer frequency, TF over GST control)"
same,binding signal,ETV5,"1.19 fold enrichment (6-mer frequency, TF over GST control)"
same,binding signal,HSF1,"1.2 fold enrichment (6-mer frequency, TF over GST control)"
same,binding signal,SPIC,"1.19 fold enrichment (6-mer frequency, TF over GST control)"
same,binding signal,ELF4,"1.21 fold enrichment (6-mer frequency, TF over GST control)"
same,binding signal,ELK4,"1.28 fold enrichment (6-mer frequency, TF over GST control)"
same,binding signal,ETV2,"1.14 fold enrichment (6-mer frequency, TF over GST control)"
same,binding signal,ELF3,"1.24 fold enrichment (6-mer frequency, TF over GST control)"
same,binding signal,CRX,"1.4 fold enrichment (6-mer frequency, TF over GST control)"
same,binding signal,ETV1,"1.13 fold enrichment (6-mer frequency, TF over GST control)"

# From article PMC7862700, “An all-to-all approach to the identification of sequence-specific readers for epigenetic DNA modifications on cytosine”
